Experiment [1] deals with T1, ETS1 (UniProt P14921).
T1 sequence: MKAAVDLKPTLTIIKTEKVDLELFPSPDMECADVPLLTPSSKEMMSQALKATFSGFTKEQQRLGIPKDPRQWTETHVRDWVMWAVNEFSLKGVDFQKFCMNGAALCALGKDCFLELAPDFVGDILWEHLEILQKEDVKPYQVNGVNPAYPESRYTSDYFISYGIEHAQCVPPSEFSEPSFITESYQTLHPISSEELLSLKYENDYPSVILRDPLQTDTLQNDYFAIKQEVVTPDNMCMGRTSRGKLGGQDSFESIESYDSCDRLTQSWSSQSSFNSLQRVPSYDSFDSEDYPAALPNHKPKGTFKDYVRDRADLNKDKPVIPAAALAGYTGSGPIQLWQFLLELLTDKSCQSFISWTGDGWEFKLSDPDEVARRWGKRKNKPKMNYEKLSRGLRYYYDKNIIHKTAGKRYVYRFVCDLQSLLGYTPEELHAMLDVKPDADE
Briefly: ETS1 binding intensity (PBM fluorescence), ETS1 alone (arbitrary fluorescence units); higher = stronger binding. Conditions: ETS1 concentration 1 nM; RUNX1 concentration 0 nM.

Experiment [2] deals with RUNX1 (UniProt Q01196). Kind of experiment: RUNX1 binding intensity (PBM fluorescence), RUNX1 alone (arbitrary fluorescence units); higher = stronger binding. Conditions: RUNX1 concentration 2 nM; ETS1 concentration 0 nM. On the procedure: (§1)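 Cooperative gcPBM on 36-bp genomic probes with neighbouring ETS1 and RUNX1 sites. Recombinant human RUNX1 (2 nM) was incubated alone or with ETS1 (25 nM) and detected with anti-RUNX1 antibody plus Alexa488 secondary. Values are medians over 4 replicate spots; the RUNX1+ETS1 data were normalised to the RUNX1-only data. The probes sit in constant array flanks that are not printed.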

Experiment [3] concerns the target T1, ETS1. Briefly: ETS1 binding intensity (PBM fluorescence) in presence of RUNX1, normalised to ETS1-only experiment (arbitrary fluorescence units); higher = stronger binding. To be noted: ETS1 concentration 1 nM; RUNX1 concentration 25 nM.
Experiment [4] deals with RUNX1 (UniProt Q01196). Briefly: RUNX1 binding intensity (PBM fluorescence) in presence of ETS1, normalised to RUNX1-only experiment (arbitrary fluorescence units); higher = stronger binding. To be noted: RUNX1 concentration 2 nM; ETS1 concentration 25 nM. On the procedure: as §1

Drawing on the supplement of paper PMC10681739, this text covers ETS1 binding intensity and RUNX1 binding intensity for 37 sequences.
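Wherever RUNX1 binding intensity (PBM fluorescence) in presence of ETS1, normalised to RUNX1-only experiment is given: Full-length recombinant human ETS1 or RUNX1 bound to double-stranded 36-bp genomic probes on microarrays, detected by protein-specific primary antibody and Alexa488 secondary, spot fluorescence as median of four replicate spots.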
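Wherever RUNX1 binding intensity (PBM fluorescence), RUNX1 alone is given: Full-length recombinant human RUNX1 bound to double-stranded 36-bp genomic probes on a high-density microarray, scored as Alexa488 fluorescence per spot via anti-RUNX1 antibody, median of four replicate spots.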

Chain of RUNX1 (Q01196 whole entry): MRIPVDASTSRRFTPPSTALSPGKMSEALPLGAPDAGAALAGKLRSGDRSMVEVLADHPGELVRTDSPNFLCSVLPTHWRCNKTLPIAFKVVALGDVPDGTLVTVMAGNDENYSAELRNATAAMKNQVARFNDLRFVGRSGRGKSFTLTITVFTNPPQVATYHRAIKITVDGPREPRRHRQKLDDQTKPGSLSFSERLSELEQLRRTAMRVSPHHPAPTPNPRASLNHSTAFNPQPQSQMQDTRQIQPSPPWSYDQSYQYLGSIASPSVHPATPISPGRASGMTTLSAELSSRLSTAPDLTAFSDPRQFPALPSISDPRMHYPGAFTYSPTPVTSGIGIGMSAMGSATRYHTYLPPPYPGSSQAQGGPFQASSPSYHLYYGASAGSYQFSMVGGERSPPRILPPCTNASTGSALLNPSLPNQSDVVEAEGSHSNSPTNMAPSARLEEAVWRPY

Take GAAGAGAAAGGAAACGGCTCGCGGTTTCTGGGGTTC: the ETS1 binding intensity with ETS1 [1] stood at 822; with ETS1 [3], 3150. Also, the values for the RUNX1 binding intensity in the experiment with RUNX1 [2] and with RUNX1 [4] were 738 and 1280, respectively.
The matching figures for GACCGAGAGGAAGCAGCAAGGATCCTGCGGTTCCAG: 505, 1990, 821 and 875.
The matching figures for ACAGGAAATGTTAGAGGTTGAGTTAGCGGTTATGAG: 1620, 3640, 833 and 914.
The like results for TATTGTGTACTTCCCCTTCATGTTGTGGTTGGCTTT were, in that order, 449, 619, 1120 and 1560.
TCACTCTAACAGGATATTGTGGTTAACTATGTTGCC: the ETS1 binding intensity with ETS1 [1] was found to be 2460; with ETS1 [3], 17400. Besides, the RUNX1 binding intensity with RUNX1 [2] worked out at 2580; with RUNX1 [4], 14800.
The like results for TGCGACGGAAGCAGGAACTTGCTAACCACAAAACCC were, in that order, 1350, 13200, 1790 and 3420.
The matching figures for ATGTCCCCAGGAGGATGTGGTGTGTCCACAGGAGGA: 759, 1650, 742 and 875.
The matching figures for CACCTGCGGAAGTCACAGGGAAGCCACAGAGAGATG: 849, 1160, 766 and 1080.
For the sequence AAATCCACTCAGAGGAAACCACAGGCCTGGCCCAGC, the ETS1 binding intensity in the experiment with ETS1 [1] stood at 365; with ETS1 [3], 622. The RUNX1 binding intensity was 1300 with RUNX1 [2] and 1690 in the experiment with RUNX1 [4].
The like results for GAGCAAACGGAGGCAGGAAGTGGTTATGTAACTTCA were, in that order, 7030, 12400, 810 and 2170.
The matching figures for CAGACCAGCCCAGGAAACAAGGAACCACAAAGCCAC: 656, 2260, 842 and 992.
The matching figures for GGGAGGTGTCCAGGAAGTGGTTGGAGAGTCTGGTCT: 2240, 3340, 756 and 1020.
Turning to CCCGCGACACAAGGCGGATGTGGTACCCTCACTTGT, the ETS1 binding intensity with ETS1 [1] came to 3250; in the experiment with ETS1 [3], 5070. The RUNX1 binding intensity in the experiment with RUNX1 [2] turned out to be 820; in the experiment with RUNX1 [4] it was 1200.
Turning to GGTCTCTGCTTCCGGTCCTTGTGGTAGCACCTCTGT, the ETS1 binding intensity stood at 4510 with ETS1 [1] and 5180 in the experiment with ETS1 [3]. In addition, the results for the RUNX1 binding intensity with RUNX1 [2] and with RUNX1 [4] were 936 and 2710, respectively.
The matching figures for TGCGCGCCGGCTTCCGCTGCGGCCAGTCGGGCGGCG: 668, 635, 647 and 1240.
The matching figures for ACAGCTCACACAGGAAATACAAACCTCAAAAAGCAA: 2600, 7480, 1070 and 1670.
For GGGGCCTCTGCTACTTCCTAGACCGCAAAATGGAGA, the values for the ETS1 binding intensity in the experiment with ETS1 [1] and with ETS1 [3] were 413 and 1570, respectively. For the same sequence, the RUNX1 binding intensity stood at 5260 with RUNX1 [2] and 6150 in the experiment with RUNX1 [4].
As to CCAGGGCCGGAAGTGCTGGTGGTGGTTTCCATCATG, the ETS1 binding intensity with ETS1 [1] was 8960; in the experiment with ETS1 [3] it was 13900. Further, the RUNX1 binding intensity with RUNX1 [2] came to 733; with RUNX1 [4], 1750.
The like results for CGGCCTCTTCCGGTCACCTGGCCCGTCGCGGTCCCG were, in that order, 1800, 1520, 1040 and 2290.
The matching figures for TTCTTCCCCCTTCCGGTCGCTGAGTGGTTGAGGCCG: 4140, 3610, 898 and 2500.
On to GGTTTAACGTTTCCGGTTTGTGGCTAGTTTCTTGTC, for which the ETS1 binding intensity with ETS1 [1] came to 7540; with ETS1 [3], 12500. The RUNX1 binding intensity with RUNX1 [2] was 1060; with RUNX1 [4], 3520.
The matching figures for ATGGGTACAGGATTTCCTTTTGTGGTGATGAAAATG: 697, 1030, 913 and 1200.
The matching figures for CCACGGCTGGCTTCCTGTGTGGTTGGCACGCCTTAC: 951, 1210, 772 and 1620.
The matching figures for TGAGCCCTACTTCCGGTGGTGCTGTGGTCTGCCCCT: 10700, 13200, 786 and 2330.
Take CTCCATCTGCCCGGAAAACCGCAGCCGCCCCAACCT: the results for the ETS1 binding intensity with ETS1 [1] and with ETS1 [3] were 841 and 3690, respectively. For the same sequence, the RUNX1 binding intensity is 28600 in the experiment with RUNX1 [2] and 34700 with RUNX1 [4].
Turning to TTACAATCATTTCCTCTCTGTGGTTTGGTGACAAAT, the ETS1 binding intensity was determined as 722 with ETS1 [1] and 2000 with ETS1 [3]. The RUNX1 binding intensity in the experiment with RUNX1 [2] stood at 1620; in the experiment with RUNX1 [4], 3180.
The like results for AGGTCTCCGGAAGTGGGTCTGCGGCGCGCGGGATGC were, in that order, 6040, 8540, 637 and 3290.
In the case of GTGCCTCACCGCTTCCGGCGCTGCGGGATGACGTCA, the ETS1 binding intensity with ETS1 [1] was 2390; in the experiment with ETS1 [3] it was 4720. The RUNX1 binding intensity came to 786 with RUNX1 [2] and 7320 with RUNX1 [4].
The matching figures for GACAAAACACAGAAAGGAAGTGGTCAACTATTGCAC: 2510, 4930, 835 and 1600.
The matching figures for CACCTCCTACTTCCCCCCGCTGATAACCACCAACCC: 1700, 1790, 2990 and 2830.
The matching figures for GCTGAGGCCGGAAGAGGGTGGGGCCGCGGTGGCTAG: 2170, 3070, 756 and 1260.
GAGGCGTTTCCGCCTCCTTTTCGCGGTTGCCTTCTC: the ETS1 binding intensity with ETS1 [1] is 639; with ETS1 [3], 761. Further, the RUNX1 binding intensity in the experiment with RUNX1 [2] came to 1060; in the experiment with RUNX1 [4], 2790.
The like results for GTTGAAATTGAGCTTCCGTTGGTGGTTAACCCTCTG were, in that order, 648, 921, 894 and 1310.
The matching figures for CGGGCTGGGAGGAAGTGATGGCTGACCACAGAGGAG: 1130, 4610, 1000 and 1570.
The matching figures for CGGGACCTGTTTCCTTGGGAACCACAAGATAAGACC: 407, 520, 709 and 892.
With GAGAAACAAACAGGATGTGGTCTCTGCCCTGGAGGA, the values for the ETS1 binding intensity with ETS1 [1] and with ETS1 [3] were 7010 and 12000, respectively. Besides, the RUNX1 binding intensity in the experiment with RUNX1 [2] came to 737; in the experiment with RUNX1 [4] it was 2420.
On to GACCCGGCCCGCCCCTTCCGGCCGCAGCGCGGGGCA, for which the ETS1 binding intensity in the experiment with ETS1 [1] is 704; with ETS1 [3], 817. Moreover, the RUNX1 binding intensity stood at 952 in the experiment with RUNX1 [2] and 1490 in the experiment with RUNX1 [4].
